# Assay results: PubChem BioAssay (NCI)
# Compounds without any hit were thinned out: in the full panel of roughly 83,000, 20% have a hit.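 Assay: single dose, 48 h. Readout: percent growth (0 = no net growth; negative = cell death). Active: <10.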 A number with no mark means an inactive call. The source made the active and inactive calls.
# Experiments:
# Experiment in all cases: NCI-60 one-dose screen, 48 h (100 = growth as untreated, 0 = no growth, -100 = all killed)
# Conditions in all cases: 10 µM unless noted
# [1] = tested on: NCI-H23 lung
# [2] = tested on: NCI-H226 lung
# [3] = tested on: NCI-H322M lung
# [4] = tested on: HOP-62 NSCLC
# [5] = tested on: NCI-H460 lung
# [6] = tested on: HOP-92 NSCLC
# [7] = tested on: NCI-H522 lung
# [8] = tested on: A549/ATCC NSCLC
# [9] = tested on: 786-0 renal
# [10] = tested on: COLO 205 colon
SMILES,growth [1],growth [2],growth [3],growth [4],growth [5],growth [6],growth [7],growth [8],growth [9],growth [10]
CSc1nn2c(-c3cc4cc(Br)ccc4oc3=O)ccnc2c1C#N,95.3%,99.3%,102%,97.9%,104%,105%,92.8%,107%,101%,119%
CCOC(=O)C#Cc1c(CC(=O)OCC)nnn1[C@H]1O[C@@H](CO)[C@@H]2OC(C)(C)O[C@@H]21,95.3%,93.8%,93.9%,101%,104%,75.1%,-57.6% (active),75.9%,83.9%,-40.3% (active)
Cc1cccc(C)c1NC(=O)Nc1ccccc1,88.4%,107%,80.3%,95.8%,44%,128%,49.4%,86.8%,110%,102%
Cn1ccnc1C(=O)/C=C/c1ccc(C(=O)Nc2c(F)c(F)c(F)c(F)c2F)cc1,-28.5% (active),13%,6.92% (active),1.97% (active),-41% (active),49.7%,4.29% (active),6.57% (active),-34.6% (active),-24.2% (active)
O=C1CC2C=CCN2C=C1NC(=O)c1ccccc1 (stereo not given),101%,102%,99.8%,114%,111%,110%,104%,92.6%,98.5%,102%
C#CCOc1cccc(Nc2c(Cl)c(CCl)nc3ccc(Oc4ccccc4)cc23)c1,64.2%,72.3%,83.7%,93.1%,96.2%,64.2%,-6.45% (active),90.7%,17.7%,83.2%
CC1(C)C2=C(C(=O)N1Cc1ccccc1)C(c1ccco1)N(C(=O)C1CCC1)CCN2 (stereo not given),95.8%,116%,107%,103%,106%,115%,93.8%,75.8%,99.5%,112%
COc1ccc(S(=O)(=O)Oc2ccc(-c3sc4cc(OS(=O)(=O)c5ccc(OC)cc5)ccc4c3C(=O)c3ccc(OCCN4CCCCC4)cc3)cc2)cc1,104%,104%,98.5%,95.8%,105%,108%,91.4%,88.2%,93%,109%
CN1C(=O)N(C)C2C1NN=c1s/c(=C\c3ccccc3F)c(=O)n12 (stereo not given),33.1%,57.8%,37.3%,32.9%,3.14% (active),76.8%,-8.56% (active),21%,36%,8.94% (active)
COc1cccc(NC(=O)c2sc3nc(C)c(C(=O)c4ccccc4)cc3c2N)c1,101%,93.9%,84.3%,89.7%,61.2%,86.9%,92.5%,35.1%,89%,107%
C=C1CC[C@@H]2[C@](C)(COC(C)=O)[C@H](OC(C)=O)CC[C@@]2(C)[C@@H]1CC(Nc1ccc(S(=O)(=O)Nc2nccc(C)n2)cc1)C1=CCOC1=O (stereo not given in full),48.4%,-12.1% (active),64.8%,156%,46.9%,71.6%,-50.6% (active),63.4%,32.5%,9.64% (active)
CC(C)n1cc(C2=C(c3cccc4ccccc34)C(=O)NC2=O)c2cc(Br)ccc21,49%,37.8%,87.5%,78.5%,67.5%,158%,79.9%,60.5%,54.9%,62.2%
Nc1ncc(-c2ccc3ncnc(N4CCc5cc(F)c(Cl)cc54)c3c2)cn1,58.8%,33.6%,25.1%,28.7%,38.8%,11.5%,44.1%,28.5%,26%,51.5%
O=CN1N=C(c2cccc(Nc3ccncc3)c2)CC1c1ccc2c(c1)OCO2 (stereo not given),89.7%,85.7%,99.4%,80.2%,105%,73.4%,83.3%,83.8%,95.3%,113%
CC(=O)O[C@H]1C[C@@]2(C)[C@@H](C[C@@H](O)[C@H]3[C@@]4(C)CC[C@H](N5CCCC5)[C@@H](C)[C@@H]4CC[C@@]32C)/C1=C(\CCC=C(C)C)C(=O)O,95.7%,94.6%,101%,100%,101%,83.7%,91.2%,102%,105%,108%
C/C(=C(\c1ccc(OCCCN(C)C)cc1)c1ccc(OC(=O)Cc2ccccc2)cc1)c1ccc(Cl)cc1,84.6%,100%,86.8%,78.9%,40.8%,51.8%,67.2%,63.3%,68.3%,50.6%
CCN1CCN(C(=O)[C@]23CC[C@@H](C)[C@H](C)[C@@H]2C2=CC[C@@H]4[C@@]5(C)C/C(=C/c6ccncc6)C(=O)C(C)(C)[C@@H]5CC[C@@]4(C)[C@]2(C)CC3)CC1,20.8%,24.7%,53.2%,33.2%,-6.85% (active),45.2%,23.4%,25.5%,19.6%,-15.6% (active)
CCCCCCCCOC(=O)c1c(C)[nH]c(/C=C2\N=C(c3ccc[nH]3)C=C2OC)c1C,3.19% (active),9.15% (active),26%,12.7%,10.2%,-12.5% (active),4.04% (active),-10.9% (active),-40.1% (active),-33.7% (active)
Cc1nc2sc(C(=O)Nc3ccccc3)c(N)c2cc1C(O)c1ccccc1 (stereo not given),33.5%,64%,56.3%,39.6%,4.01% (active),63.7%,12.8%,24.4%,40.8%,-8.82% (active)
COc1cc(/C=N/NC(=O)c2ccc3nc(-c4ccc(Cl)cc4)[nH]c3c2)cc(OC)c1OC,53.7%,76%,87.5%,81.7%,82.8%,71.7%,78.3%,85.8%,51.2%,45.7%
COc1cc(CNC(=O)CCCC/C=C/C(C)C)ccc1OCc1cn(-c2cccc([N+](=O)[O-])c2)nn1,88%,90.9%,94.1%,97.4%,91.8%,70.4%,82.6%,92%,73.4%,107%
Oc1ccc(C2OCCO2)c2cccnc12,33%,23.4%,92.5%,51.6%,68.1%,68.8%,92.9%,56.3%,97.9%,63.7%
C=CC(=O)Nc1ccc2ncnc(Nc3cccc(NS(=O)(=O)CCC)c3Cl)c2c1,68.9%,46.7%,15.8%,67.3%,68.6%,35.1%,17.8%,50.8%,42.4%,12%
CCCCCCCCNC(=O)[C@@H](N)CSCOC(C)=O,87.4%,104%,89.8%,66.7%,72.9%,122%,90.6%,84.3%,106%,109%
Cn1cc(-c2nc(-c3c[nH]c4ccncc34)cs2)c2cc(F)ccc21,-55.9% (active),57.9%,-75% (active),-85.6% (active),-70.5% (active),-89.5% (active),-66.1% (active),-79.6% (active),-92.5% (active),-74.1% (active)
Clc1ccc2c(NCCCn3cnc4c(N5CCCC5)nc(Cl)nc43)ccnc2c1,98.7%,102%,92.7%,91.5%,107%,107%,91.5%,96.5%,96.4%,88.2%
CC(=O)[C@H]1CC[C@]2(C)[C@@H]1CC[C@@H]1[C@@]3(C)C/C(=C/c4cccnc4)C(=O)C(C)(C)[C@@H]3CC[C@]12C,78.2%,81.1%,91.6%,115%,67.3%,48.8%,68%,65.9%,121%,64.2%
